In all, about 340,000 compounds went through this assay and about 240 (0.071%) were called active.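 How the source made its calls: active means activation above the mean of all tested compounds plus 3 SD, set per screening campaign (cut at about 17% in these data); inactive means the rest.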 This excerpt belongs to a sample that is enriched for actives.

Insulin-degrading enzyme (Homo sapiens), sequence (P14735 whole entry, looked up): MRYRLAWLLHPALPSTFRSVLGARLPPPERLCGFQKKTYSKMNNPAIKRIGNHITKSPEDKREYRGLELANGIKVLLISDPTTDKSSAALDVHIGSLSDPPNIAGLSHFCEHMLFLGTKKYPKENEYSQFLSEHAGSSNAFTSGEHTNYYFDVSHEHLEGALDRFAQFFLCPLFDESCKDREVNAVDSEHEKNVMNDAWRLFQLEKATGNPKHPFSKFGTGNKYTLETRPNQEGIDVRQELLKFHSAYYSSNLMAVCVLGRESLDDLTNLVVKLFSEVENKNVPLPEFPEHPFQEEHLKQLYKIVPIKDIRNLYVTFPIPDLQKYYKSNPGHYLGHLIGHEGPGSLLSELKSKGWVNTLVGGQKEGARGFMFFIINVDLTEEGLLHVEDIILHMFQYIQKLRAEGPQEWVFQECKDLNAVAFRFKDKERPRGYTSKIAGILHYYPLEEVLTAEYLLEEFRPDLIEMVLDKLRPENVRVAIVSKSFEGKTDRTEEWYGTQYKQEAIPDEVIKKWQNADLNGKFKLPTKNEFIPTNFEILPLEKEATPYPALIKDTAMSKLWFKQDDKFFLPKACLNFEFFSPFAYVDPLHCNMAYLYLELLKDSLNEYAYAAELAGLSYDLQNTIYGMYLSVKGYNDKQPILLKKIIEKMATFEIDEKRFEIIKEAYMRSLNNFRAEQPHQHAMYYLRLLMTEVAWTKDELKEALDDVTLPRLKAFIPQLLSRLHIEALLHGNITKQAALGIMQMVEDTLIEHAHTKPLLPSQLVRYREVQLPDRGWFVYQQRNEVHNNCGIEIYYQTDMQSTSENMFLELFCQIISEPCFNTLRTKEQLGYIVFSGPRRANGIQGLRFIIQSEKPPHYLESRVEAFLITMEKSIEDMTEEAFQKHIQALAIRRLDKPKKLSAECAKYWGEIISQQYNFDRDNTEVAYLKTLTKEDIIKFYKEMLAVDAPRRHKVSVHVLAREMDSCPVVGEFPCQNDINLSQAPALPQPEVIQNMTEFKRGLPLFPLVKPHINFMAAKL

The test has as its target Insulin-degrading enzyme (Homo sapiens) (UniProt P14735). Kind of test: human IDE activators in live cells, primary screen, fluorescence polarization, HEK cells, FAbeta-B substrate (AID 493087). To be noted: FAbeta-B cleavage, at 5.96 µM, hits give high values, 0% vehicle, 100% cell-free pure enzyme wells.
`C=CCNC(=S)/N=c1/ccccn1Cc1ccccc1`: the activation was 4.17% (inactive).
Regarding `CCc1nccn1S(=O)(=O)c1cccc([N+](=O)[O-])c1`, the activation was 6.7% (inactive).
The figure for `O=C(C1Cc2ccccc2CN1C(=O)c1ccco1)N1CCN(c2ccccc2)CC1` (stereo unspecified) is 4.46% (inactive); for `COc1ccc(N2CCN(C(=O)c3ccc(N4CCCCS4(=O)=O)cc3)CC2)cc1` it is 1.3% (inactive); for `Cn1c2c(c(=O)n(C)c1=O)[C@@H]1c3c(ccc4ccccc34)OC[C@@H]1CO2` it is 9.31% (inactive).
`Cc1cccc(CCNC(=O)Cn2ncc3c([nH]c4ccc(C)cc43)c2=O)c1`: the activation was 4.1% (inactive).
For the molecule `O=C(Nc1cc2c3c(c1)C1CCCC1CN3CC1CCCC21)c1ccc([N+](=O)[O-])cc1` (stereo unspecified), the activation was 1.32% (inactive).
The figure for `Cc1cccc(N2CCN(C(=O)c3cc4c(=O)[nH]c5ccccc5c4n3C)CC2)c1C` is 0.68% (inactive).
The figure for `COC(=O)COc1ccc2c(=O)c(Oc3ccccc3Br)coc2c1` is 1.55% (inactive); for `CC1CC(C)CN(CCCNC(=O)c2csc3c2CCCCC3)C1` (stereo unspecified) it is 0.64% (inactive).
The figure for `CC(C#N)(NC(=O)CN1CCN(S(=O)(=O)c2cc(C(F)(F)F)ccc2Cl)CC1)C1CC1` (stereo unspecified) is 5.5% (inactive); for `C=CCOC(=O)C1=C[C@H](c2ccc(Br)cc2)C[C@H](OCCCCO)O1` it is -1.17% (inactive); for `Cn1nccc1C(=O)N1CCCC(C(=O)c2ccc(Oc3ccccc3)cc2)C1` (stereo unspecified) it is -8.2% (inactive).
As for `C#CCOCCOCCOCCNc1nc(N2CCN(C(=O)Cn3cc(CCO)nn3)CC2)nc(N2CCN(C(=O)[C@H](CCCCN)n3cc(CCCC)nn3)CC2)n1`, the activation is 2.74% (inactive).
On to `COc1ccc(NS(=O)(=O)c2ccc(N3CCN(CCO)CC3)c([N+](=O)[O-])c2)cc1`, for which the activation is 4.53% (inactive).
The figure for `O=C(CCC(=O)N1CCN(S(=O)(=O)c2ccc(Cl)cc2)CC1)NCc1cccc(C(F)(F)F)c1` is 2.14% (inactive).
For the molecule `COC(=O)C1=CN(Cc2ccc(OC)cc2)C=C(C(=O)OC)C1c1ccc(O)c(OC)c1`, the activation is 5.83% (inactive).
The figure for `COc1ccc(-n2ncc3c2CC(C)(C)CC3NC(=O)CCc2c(C)nn(C)c2C)cc1` (stereo unspecified) is 5.01% (inactive); for `Cc1ccc(NC2CCCN(C(=O)CCC3(C)CC3)C2)cc1C` (stereo unspecified) it is 3.99% (inactive).
In the case of `CSc1ccccc1OCc1cc(C(=O)N2C[C@H]3CC[C@H]2C3)no1`, the activation was 0.59% (inactive).
Turning to `O=c1c([N+](=O)[O-])cccn1Cc1ccc(F)cc1Cl`, the activation is -1.28% (inactive).
For the molecule `CC1CCC(NS(=O)(=O)c2ccc3c(c2)CC(=O)N3)CC1` (stereo unspecified), the activation is 3.97% (inactive).
The figure for `CCN1CCN(C(=O)C2(NC(=O)Nc3cccc(F)c3)CCCCC2)CC1` is 4.93% (inactive); for `N#Cc1ccccc1NC(=O)COc1c(Br)cc(Br)c2cccnc12` it is -2.72% (inactive); for `Cc1cccc(NC(=O)CSc2nnc(CCNC(=O)OC(C)(C)C)o2)c1C` it is -0.87% (inactive).
The figure for `CCOC(=O)C1CCCN(C(=O)c2ccc(CS(=O)(=O)c3ccc(Br)cc3)o2)C1` (stereo unspecified) is -1.91% (inactive); for `COc1ccc(C(=O)CN2C(=O)NC(C)(c3ccc(C)cc3)C2=O)cc1OC` (stereo unspecified) it is -1.44% (inactive); for `COc1ccc(C2=NOC(C(=O)NCc3ccco3)C2)cc1OC` (stereo unspecified) it is -0.49% (inactive).
The figure for `Cc1ccccc1OC/C(O)=C(\C#N)c1nc2ccccc2[nH]1` is 22.2% (active).
Turning to `Cn1c(=O)c2cc(S(=O)(=O)NCCC(=O)Nc3ccc(F)cc3F)ccc2n(C)c1=O`, the activation is 5.29% (inactive).
The figure for `Cc1ccc(CNC(=O)CCCNC(=O)c2ccc(Cl)cc2)n1C` is 5.76% (inactive); for `CC(=O)Nc1ccc(S(=O)(=O)NCC(=O)OCc2cc(=O)oc3ccc4ccccc4c23)cc1` it is 3.05% (inactive).
The figure for `CCOC(=O)C1(CCOc2ccccc2)CCN(Cc2cc(OC)c(O)cc2Cl)CC1` is 2.9% (inactive).
`CCOC(=O)/C=C/CN(C(=O)OC(C)(C)C)S(=O)(=O)N1CC=CC1`: the activation was 34.8% (active).
With `CCOCc1c(C(=O)N2CCN(Cc3ccc(Br)s3)CC2)oc2ccccc12`, the activation is 7.28% (inactive).
As to `O=C(CSc1nc2nccnc2c(=O)n1Cc1cccs1)Nc1ccccc1F`, the activation was -1.39% (inactive).
The figure for `COc1ccc(-c2oc3ncn(Cc4ccco4)c(=N)c3c2-c2ccc(OC)cc2)cc1` is 5.41% (inactive); for `Cc1ccc(Cl)cc1NC(=O)CN1CCN(S(=O)(=O)N2CCOCC2)CC1` it is 3.41% (inactive).
For `COc1ccc(-c2csc3ncnc(Oc4ccc5c(C)cc(=O)oc5c4)c23)cc1`, the activation was -0.97% (inactive).
As for `CCCCOc1ccc(NC(=O)CSCC(=O)OCC)cc1`, the activation was 0.69% (inactive).
Take `CCN1CCN(c2cc3nc(C)n(Cc4ccccc4)c(=O)c3cc2NC(=O)c2ccccc2F)CC1`: the activation is 2.61% (inactive).
The figure for `C#CCOCCOCCOCCNc1nc(N2CCN(C(=O)CCCCCCCCCCNC(=O)Cn3cc(CCCCCN)nn3)CC2)nc(N2CCN(C(=O)CCCCCCCCCCNC(=O)[C@H](CO)n3cc(CCCSC)nn3)CC2)n1` is 32.6% (active); for `CCCC(C)C(=O)OCC(=O)Nc1c(Br)cc(C)cc1Br` (stereo unspecified) it is 4.33% (inactive); for `CN(C)S(=O)(=O)c1ccc(N2CCCC2=O)c([N+](=O)[O-])c1` it is 5.59% (inactive).
`Cc1ccc(COc2ccc(C(=O)NN)cc2)cc1`: the activation was -2.7% (inactive).
The figure for `COc1ccc(S(=O)(=O)N2CCN(c3cnccn3)CC2)cc1` is 0.13% (inactive); for `O=C1/C(=C\c2ccc(O)cc2)CCC1CNc1ccc(Cl)cc1` (stereo unspecified) it is -1.61% (inactive); for `CC(C)(C)c1nnc2sc(SCC(O)=C(C#N)c3nc4ccccc4[nH]3)nn2c1=O` it is -2.57% (inactive).
For the molecule `CSc1nnnn1-c1c(C)cc(C)cc1C`, the activation is -3% (inactive).
The figure for `Cc1ccsc1C(=O)NC1CCCCC1C` (stereo unspecified) is -2.46% (inactive); for `CCOC(=O)CSc1nnc(CNC(=O)c2cccs2)n1-c1cc(OC)ccc1OC` it is 0.94% (inactive); for `CCOc1ccc(CCNC(=O)COC(=O)C2CCN(S(=O)(=O)c3ccccc3)CC2)cc1OCC` it is 2.21% (inactive).
For the molecule `O=C1c2ccccc2C(=O)N1CCC(c1ccccc1)c1ccco1` (stereo unspecified), the activation was 7.64% (inactive).
The figure for `CCOC(=O)N1CCN(Cc2nc3ccc([N+](=O)[O-])cc3c(=O)n2-c2cccc(OC)c2)CC1` is 1.47% (inactive); for `COC(=O)[C@]1(S(=O)(=O)c2ccccc2)C[C@@H]2ON=C(c3ccc(OC)cc3)[C@@H]2C1` it is -5.33% (inactive).
For `Cn1c2ccccc2c2cc(/C=C(\NC(=O)c3ccccc3)C(=O)NCC(=O)O)ccc21`, the activation was -43.6% (inactive).
On to `COc1ccc2c(c1)c(=Cc1ccc(N(C)C)cc1)c1cc(-c3ccccc3)[n+](C)n12`, for which the activation was -19.1% (inactive).
As to `COc1ccc(C2NC(=O)c3ccccc3N2)cc1` (stereo unspecified), the activation is 3.47% (inactive).
As to `C#CCOCCOCCOCCNc1nc(N2CCN(C(=O)Cn3cc(CCCCN)nn3)CC2)nc(N2CCN(C(=O)[C@H](CCCCN)n3cc(CCC(=O)O)nn3)CC2)n1`, the activation is -2.39% (inactive).
The figure for `COc1ccccc1/C=C/C1=NC(=C\N(C)C)/C(=O)O1` is -5.01% (inactive).
The figure for `C=CCn1c(=O)c(C(=O)NCc2ccc3c(c2)OCO3)c(O)c2ccccc21` is 3.17% (inactive); for `CN1CCN(C(=O)C(=O)c2cn(CC(=O)N3CCCC3)c3ccccc23)CC1` it is 0.5% (inactive).
The figure for `Cc1noc(C)c1CSCC(=O)Nc1ccc(Br)cc1Cl` is 2.79% (inactive).
Consider `CCC(=O)NNc1cc(=O)c2c(=O)n(C)c(=O)n(C)c2[nH]1`, for which the activation was 3.85% (inactive).
Regarding `CN(Cc1cccs1)C(=O)CN1C(=O)c2ccccc2S1(=O)=O`, the activation is 0.93% (inactive).
Regarding `NS(=O)(=O)c1ccc(NC2=CC(c3ccc(F)cc3)N(c3ccc(S(N)(=O)=O)cc3)C2=O)cc1` (stereo unspecified), the activation was 1.07% (inactive).
The figure for `Brc1ccccc1C1Nc2cccc3cccc(c23)N1` is 8.61% (inactive); for `O=C(Nc1ccccc1C(=O)N1CCCCC1)c1ccco1` it is 7.42% (inactive); for `CCc1nnc(NC(=O)C2CC(=O)N(c3ccc4c(c3)OCCO4)C2)s1` (stereo unspecified) it is 3.02% (inactive).
`COc1cccc2sc(N(CCCN(C)C)C(=O)CCS(=O)(=O)c3ccccc3)nc12`: the activation was 5.71% (inactive).
The figure for `CCN1CCN(C2CCCCC2NS(=O)(=O)c2ccc(Cl)cc2)CC1` (stereo unspecified) is 5.06% (inactive); for `O=C(O)c1ccc(S(=O)(=O)N2CCC(Cc3ccccc3)CC2)cc1` it is -5.76% (inactive).
For the molecule `CC1=C/C(=N\OS(=O)(=O)c2ccccc2)C=CC1=O`, the activation is -10.8% (inactive).
The figure for `Cc1ccc(NC(=O)C(c2ccccc2)N2CCN(C(=O)c3ccco3)CC2)cc1` (stereo unspecified) is 0.44% (inactive); for `CCC(C)(C)NC(=O)CN(C(=O)C(=O)Nc1ccc2c(c1)OCCO2)C(C)(C)CC` it is 4.63% (inactive).
The figure for `CCOC(=O)C1(C(F)(F)F)N=C(N(C)C)OC(N(C)C)=N1` is 8.14% (inactive); for `O=C1CC(c2ccccc2)C(=O)N2C(=O)CC(c3ccccc3)C(=O)N12` (stereo unspecified) it is 3.82% (inactive); for `N#Cc1cccc(CN2CCC(=O)N([C@H](CO)c3ccccc3)CC2)c1` it is 2.37% (inactive).
The figure for `Cc1noc(C)c1NC(=O)Nc1cccc2c1O[C@H](CN(C)S(=O)(=O)c1c(C)noc1C)[C@@H](C)CN([C@H](C)CO)C2=O` is -2.65% (inactive); for `O=C(NCCc1ccc(F)cc1)c1ccc2nccnc2c1` it is -0.11% (inactive); for `CC(C)C(NC(=O)c1c(F)cccc1F)C(=O)NNC(=O)c1ccccc1` (stereo unspecified) it is 5.51% (inactive).
In the case of `COc1ccccc1CC(NC(C)=O)C(=O)NC1CCN(C(=O)Nc2ccccc2Cl)CC1` (stereo unspecified), the activation is 3.56% (inactive).
On to `Cc1ccc(CNC(=O)C2CCN(S(=O)(=O)c3ccc4nc5c(c(C(=O)O)c4c3)CC(C)CC5)CC2)cc1` (stereo unspecified), for which the activation is -1.27% (inactive).
On to `CCCN(CC(=O)Nc1ccc(C(N)=O)cc1)CC(=O)Nc1ccccc1C`, for which the activation is 0.5% (inactive).
In the case of `Cn1c(=O)n(C)c2cc(S(=O)(=O)Nc3ccc(F)cc3)ccc21`, the activation was 4.63% (inactive).
Consider `C#CCOCCOCCOCCNc1nc(N2CCN(C(=O)[C@H](CCC(=O)O)n3cc(CN)nn3)CC2)nc(N2CCN(C(=O)[C@H](CCC(=O)O)n3cc(CN)nn3)CC2)n1`, for which the activation was 1.77% (inactive).

The values are drawn from PubChem BioAssay AID493087 (The Scripps Research Institute Molecular Screening Center, 2011).
